# In the library only some 2.3% were active in any assay of this set; here they are far more common.
# PME-1 inh: PME-1 inhibitors via competitive probe labeling, primary screen, biochemical, fluorescence polarization, FP-Rh probe, HTS. AID 2130, 2009. recombinant PME-1. inhibition, % at 5.9 µM. hit rate 0.53% among 320,000;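 active = inhibition above the campaign mean of all compounds plus 3 SD, cut at about 26% in these data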;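 note: competitive labeling of PME-1 active site by serine hydrolase directed probe; 0% = PME-1 with DMSO and 100% = wells lacking PME-1 enzyme; inhibitors block probe labeling so polarization falls and inhibition rises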
# Target sequence (Q9Y570 whole entry, looked up): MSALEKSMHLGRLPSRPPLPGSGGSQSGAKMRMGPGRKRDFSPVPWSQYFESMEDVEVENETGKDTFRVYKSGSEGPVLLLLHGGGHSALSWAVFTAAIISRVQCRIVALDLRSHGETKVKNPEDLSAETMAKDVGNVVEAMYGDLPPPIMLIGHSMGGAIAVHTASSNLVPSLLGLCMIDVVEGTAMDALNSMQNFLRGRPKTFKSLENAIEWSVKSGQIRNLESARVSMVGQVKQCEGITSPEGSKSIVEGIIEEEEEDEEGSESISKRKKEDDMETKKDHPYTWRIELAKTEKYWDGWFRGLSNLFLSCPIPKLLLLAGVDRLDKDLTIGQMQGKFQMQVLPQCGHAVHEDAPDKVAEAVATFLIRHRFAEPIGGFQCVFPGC
# PAD4 inh: human PAD4 inhibitors, primary screen, biochemical, fluorescence polarization, 1536-well format; recombinant PAD4, RCA probe fluorescence polarization; Protein-arginine deiminase type-4 (Homo sapiens), Q9UM07; hit rate 0.41% among 330,000; inhibition, % at 6.36 µM;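 active = percent inhibition above a cutoff equal to the mean of all tested compounds plus 3 SD, cut at about 15% in these data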;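 note: 0% = PAD4 with RCA probe and DMSO and 100% = probe without PAD4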
# pPAFAH inh: pPAFAH enzyme inhibitors, primary screen, biochemical, fluorescence polarization, human | Platelet-activating factor acetylhydrolase (Homo sapiens), Q13093 | recombinant pPAFAH, FP-rhodamine probe fluorescence polarization | inhibition, % at 3.39 µM | hit rate 1.5% among 330,000;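 active = inhibition above the mean inhibition across the screen plus 3 SD, cut at about 25% in these data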;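 note: inhibitors block binding of the rhodamine activity-based probe so polarization drops; 0% = enzyme with DMSO and 100% = wells lacking pPAFAH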
# Fam108B inh: mouse Fam108B serine hydrolase inhibitors, primary screen, counter-screen for RBBP9 inhibitor project, biochemical, fluorescence polarization; recombinant Fam108B, FP-Rh probe fluorescence polarization; inhibition, % at 9.51 µM; hit rate 0.33% among 300,000; AID 1947, 2009;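 active = inhibition above the screen mean inhibition plus 3 SD, computed separately per campaign, cut at about 18% in these data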;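 note: inhibitors lower polarization as less probe binds the enzyme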
# GSTO1 counter: inhibitors of recombinant GSTO1, primary screen, counter-screen for RBBP9 inhibitor project, biochemical, fluorescence polarization; Glutathione S-transferase omega-1 (Homo sapiens), P78417; activity-based probe fluorescence polarization; inhibition, % at 5.96 µM; hit rate 1.1% among 300,000; AID 1974, 2009;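 active = inhibition above the campaign mean inhibition plus 3 SD, cut at about 35% in these data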;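 note: 0% = GSTO1-1 with DMSO and 100% = wells lacking GSTO1-1 enzyme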
# Target sequence (P78417 whole entry, looked up): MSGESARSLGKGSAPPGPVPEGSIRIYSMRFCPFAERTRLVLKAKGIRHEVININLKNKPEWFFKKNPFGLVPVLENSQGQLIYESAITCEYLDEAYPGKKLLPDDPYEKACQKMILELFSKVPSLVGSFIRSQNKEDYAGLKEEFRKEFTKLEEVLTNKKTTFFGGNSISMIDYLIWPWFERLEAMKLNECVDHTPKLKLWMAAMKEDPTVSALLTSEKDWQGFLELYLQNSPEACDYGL
# Numbers without * were called inactive; . = no result shown.
SMILES,PME-1 inh,PAD4 inh,pPAFAH inh,Fam108B inh,GSTO1 counter
O=c1sc2ccccc2c(=O)n1Cc1ccccc1F,-5,7,2,0,4
O=C(NCCCN1CCCC1=O)c1cccc(S(=O)(=O)Nc2ccc(F)cc2)c1,0,0,34*,.,.
Cc1cccc(C)c1NS(=O)(=O)c1ccc(-c2ccc(=O)[nH]n2)o1,-2,1,4,-6,0
CCOc1ccc(NC(=O)Nc2cc(C(=O)O)ccc2N2CC3CC(C2)c2cccc(=O)n2C3)cc1 (centres undefined),8,-3,30*,4,0
CC(C)(C)c1ccc(C(=O)N2CCCN(C(=O)c3ccc(C(C)(C)C)cc3)CC2)cc1,5,-3,3,9,2
O=C(O)CCc1ccc(-c2cccs2)n1CCc1ccccc1,1,1,34*,-1,8
CC(C)c1ncc(C(O)c2cccc3ccccc23)n1C (centres undefined),-1,0,2,-2,36*
Cc1cn2c(=O)c(C(=O)N3CCN(c4ccccc4)CC3)cnc2s1,2,-5,-1,5,1
COc1ccc(NC(=O)CN(C)C(=O)Cc2c(C)nc3ccccc3c2C)cc1,2,-4,27*,-1,-8
Cc1cc(C)c(C(=O)NCCCN2CCOCC2)c(C)c1,-3,-6,3,-4,3
CC(C)(C)OC(=O)NCCCCC1=CC2=CC(=O)C(C)(OC(=O)c3ccco3)C(=O)C2=CO1 (centres undefined),2,-2,43*,-1,41*
C/C(=N\OC(=O)c1ccc(C)cc1)c1sc(C)nc1C,0,2,24,-2,3
COc1cccc(NC(=O)CN(C)C(=O)Cc2c(C)nc3ccccc3c2C)c1,5,-3,5,.,.
CCOc1ccc(OCCC(=O)OCC(=O)NCc2ccccc2)cc1,5,-2,32*,2,4
N#C/C(=C/c1ccco1)C(N)=S,-3,7,33*,11,35
Cc1ccc(NS(=O)(=O)c2ccc(C(=O)NCC(c3ccco3)N3CCCCC3)cc2)cc1 (centres undefined),11,-2,30*,-1,14
Cc1[nH]n(-c2ccccc2)c(=O)c1N=Nc1ccccc1,0,-6,-1,5,-8
O=C1CCNc2cc3ccccc3cc21,13,-14,31*,12,26
Cc1cc(C(=O)CC#N)c(C)n1-c1ccc(OC(F)F)cc1,36*,-10,8,5,-14
CCOC(=O)C(C)N1C(=O)S/C(=C\c2ccc(-c3ccccc3C(=O)O)o2)C1=O (centres undefined),-4,-7,28*,5,17
COc1cc(/C=C/c2ccc3cccc(O)c3n2)c(Br)cc1O,28*,-4,21,-2,10
COc1ccc2c(c1)[nH]c1c(N3CCN(Cc4ccc5c(c4)OCO5)CC3)ncnc12,26*,0,31*,10,-10
CCn1c(CNC(=O)COc2ccc(C(C)C)cc2)nnc1SCC(=O)Nc1ccccc1F,-3,2,3,-1,-1
N#CC1=C(N)Oc2cc(N)ccc2C1c1ccc(F)cc1F (centres undefined),-4,-13,27*,-1,-6
Cc1ccc(/C=N/Nc2nc(C)cc(C)n2)cc1,-3,-7,6,3,6
SMILES,PME-1 inh,PAD4 inh,pPAFAH inh,Fam108B inh,GSTO1 counter
N#C/C(=C(\O)c1cc(Cl)sc1Cl)c1nc2ccccc2[nH]1,35*,-10,-2,12,0
CC1(c2cccc(Br)c2)NC(=O)N(CC(=O)Nc2ccc3c(c2)OCCO3)C1=O (centres undefined),.,-5,8,.,.
Cn1nnnc1SCC(=O)Nc1ccc(C(=O)N2CCN(Cc3ccccc3F)CC2)cc1,1,0,3,.,.
COc1ccc(S(=O)(=O)Nc2ccc(Nc3ccccc3)cc2)cc1,11,0,27*,2,1
COc1ccc2c(CC(=O)NNC(=O)c3ccc(O)cc3)coc2c1,.,0,6,.,.
COc1ccc(NS(=O)(=O)c2ccc(N3CCCC3)c(NC(=S)Nc3cccc(S(=O)(=O)N(C)C)c3)c2)cc1,5,3,33*,12,1
O=C(C[n+]1ccccc1)N/N=C/c1ccccc1[N+](=O)[O-],3,-1,-2,-2,-2
Cc1cccn2c(=O)nc(SCC(=O)NCc3ccc4c(c3)OCO4)nc12,-4,-11,-1,-8,-1
COC(=O)c1cc(C(=O)OC)cc(-n2c(C)cc(C(=O)CC#N)c2C)c1,-2,-4,3,-1,-28
CCOC(=O)c1sc(N(Cc2ccccc2)C(=O)CSc2ncn[nH]2)nc1C,-10,1,2,6,4
Nc1c(C(=O)NC2CCCC2)c2nc3ccccc3nc2n1N,13,-3,25*,1,-3
O=C(N/N=C/c1cc2c(c([N+](=O)[O-])c1)OCO2)c1ccncc1,1,3,4,2,4
O=S(=O)(/C=C/c1cccc(Br)c1)N1CCOCC1,2,2,1,-4,6
COC(=O)CCCC1=CC2=CC(=O)C(C)(OC(=O)c3ccco3)C(=O)C2=CO1 (centres undefined),5,15,47*,6,30
Cc1ccc(C)n1NC(=O)c1ccccc1O,-4,-5,32*,5,9
N#CC1=C(N)C(C#N)(C#N)C(c2cccnc2)C2CC(c3ccccc3)CC=C12 (centres undefined),54*,-4,10,2,4
CCc1nnc(NC(=O)CSc2nc3c(C)cccc3[nH]2)s1,-3,0,-2,4,36*
CCOC(=O)Cc1csc(N/N=C/c2cccc([N+](=O)[O-])c2)n1,4,-2,2,1,-5
CC(C)(C)c1ccc(-n2ncc3c2CCCC3NC(=O)CCN2CCCCC2=O)cc1 (centres undefined),4,-3,64*,0,9
COC(=O)c1sc(-c2ccc(C(C)(C)C)cc2)cc1NC(=O)c1ccccc1C(=O)O,-14,-1,5,-12,-20
Cc1ccc(OCC(=O)N2CCN(S(C)(=O)=O)CC2)cc1,-1,-2,1,0,5
Cc1cc[n+](-c2[nH]c(=O)sc2/C=N/NC([S-])=Nc2ccccc2)cc1C,10,1,12,7,25
CN1C(=O)/C(=C/c2cccc(Cl)c2)Sc2ccc(C(=O)N3CCOCC3)cc21,24,-2,28*,-3,-12
CCNc1ccccc(C(=O)/C=C/c2ccc3c(c2)OCO3)c1=O,3,-5,32*,6,44*
COc1ccc(-n2c(SCC#N)nnc2-c2ccc(NS(=O)(=O)c3ccc(C)cc3)cc2)cc1,10,1,26*,-1,1
CCOC(=O)Cc1csc(NC(=O)Cn2c(=O)oc3ccccc32)n1,-5,0,-6,-1,5
CCCCC1=CC2=C(c3ccco3)C(=O)C(C)(OC(=O)c3ccc(OC)cc3)C(=O)C2=CN1Cc1ccco1 (centres undefined),1,-4,16,2,6
CC(C)CCn1c(COc2ccccc2)nn(CCC#N)c1=S,3,7,-3,-2,-2
CNC(=O)c1c(NC(=O)c2cccc(N3C(=O)CCC3=O)c2)sc2c1CCCC2,5,-2,0,-4,9

# From PubChem
